The text below walks through data of paper PMC8222333, “AsCas12a ultra nuclease facilitates the rapid generation of therapeutic cell medicines”.

Residue numbers refer to the chain shown, from its start.

Common to all, as to assay: Spec-seq (native PAGE EMSA with sequencing of bound and unbound); 25 mM Tris-HCl pH 7.4, 150 mM KCl, 5 mM MgCl2, 10% glycerol, 1 mM DTT, 40 ng/uL salmon sperm DNA; 400 nM Cas12a, 480 nM crRNA, 50 nM library, 37 C 1 h; native PAGE at room temperature; high values mean tight binding
Holding throughout (conditions): protein: recombinant

In assay [1] the target is dAsCas12a Ultra (Acidaminococcus sp., UniProt U2UMQ6 1-1307, M537R;F870L;D908A;E993A;D1235A).
In assay [2] the target is dAsCas12a E174R (Acidaminococcus sp., UniProt U2UMQ6 1-1307, E174R;D908A;E993A;D1235A).
Assay [3] addresses dAsCas12a S542R (Acidaminococcus sp., UniProt U2UMQ6 1-1307, S542R;D908A;E993A;D1235A).
Assay [4] has as its target d-enCas12a (Acidaminococcus sp., UniProt U2UMQ6 1-1307, E174R;S542R;K548R;D908A;E993A;D1235A).
In assay [5] the target is d-enCas12a-Ultra (Acidaminococcus sp., UniProt U2UMQ6 1-1307, E174R;S542R;K548R;M537R;F870L;D908A;E993A;D1235A).
The target in assay [6] is dAsCas12a K548R (Acidaminococcus sp., UniProt U2UMQ6 1-1307, K548R;D908A;E993A;D1235A).

B1: TCCT (dsDNA)
DNA 1: GCTATCTAGTGCTCAGTACGCACTGTCCTAGGAAACTTCTGGCAGGACCAGGTCATGAGATCGGAAGAGCACACGTCTGAACTCCAGTCA
DNA 2: TGACTGGAGTTCAGACGTGTGCTCTTCCGATCTCATGACCTGGTCCTGCCAGAAGTTTCCTAGGACAGTGCGTACTGAGCACTAGATAGC
RNA: AAUUUCUACUCUUGUAGAUAGGAAACUUCUGGCAGGACC
Regarding B1, the binding signal in assay [1] was -8.78 lnKA; in assay [2], -8.39 lnKA; in assay [3] it was -5.43 lnKA; in assay [4] it was -3.98 lnKA; in assay [5], -0.951 lnKA.

B2: TGGA (dsDNA)
DNA 1: B1 DNA 1 with C27G, C28G, T29A
DNA 2: B1 DNA 2 with A62T, G63C, G64C
RNA: B1 RNA
Take B2: the binding signal in assay [1] is -8 lnKA; in assay [3], -7.85 lnKA; in assay [4], -5.44 lnKA; in assay [5], -3.27 lnKA.

B3: TGTT (dsDNA)
DNA 1: B1 DNA 1 with C27G, C28T
DNA 2: B1 DNA 2 with G63A, G64C
RNA: B1 RNA
Turning to B3, the binding signal in assay [1] was -7.9 lnKA; in assay [2], -8.41 lnKA; in assay [3] it was -7.82 lnKA; in assay [4] it was -3.23 lnKA; in assay [5], -0.889 lnKA.

B4: TTAG (dsDNA)
DNA 1: B1 DNA 1 with C27T, C28A, T29G
DNA 2: B1 DNA 2 with A62C, G63T, G64A
RNA: B1 RNA
Consider B4, for which the binding signal in assay [1] is -8.15 lnKA; in assay [2], -8.42 lnKA; in assay [3], -7.46 lnKA; in assay [4] it was -4.03 lnKA; in assay [5] it was -1.65 lnKA.

B5: TCGA (dsDNA)
DNA 1: B1 DNA 1 with C28G, T29A
DNA 2: B1 DNA 2 with A62T, G63C
RNA: B1 RNA
Consider B5, for which the binding signal in assay [1] is -8.77 lnKA; in assay [2] it was -8.54 lnKA; in assay [3] it was -7.61 lnKA; in assay [4], -5.86 lnKA; in assay [5] it was -3.33 lnKA.

B6: TTGG (dsDNA)
DNA 1: B1 DNA 1 with C27T, C28G, T29G
DNA 2: B1 DNA 2 with A62C, G63C, G64A
RNA: B1 RNA
As to B6, the binding signal in assay [1] is -7.84 lnKA; in assay [2], -8.2 lnKA; in assay [3] it was -7.64 lnKA; in assay [4], -5.22 lnKA; in assay [5], -2.4 lnKA.

B7: TTAT (dsDNA)
DNA 1: B1 DNA 1 with C27T, C28A
DNA 2: B1 DNA 2 with G63T, G64A
RNA: B1 RNA
Consider B7, for which the binding signal was -8.23 lnKA in assay [1]; -8.07 lnKA in assay [2]; -7.55 lnKA in assay [3]; -4.53 lnKA in assay [4]; -2.12 lnKA in assay [5].

B8: TTCG (dsDNA)
DNA 1: B1 DNA 1 with C27T, T29G
DNA 2: B1 DNA 2 with A62C, G64A
RNA: B1 RNA
With B8, the binding signal in assay [1] is -6.85 lnKA; in assay [2] it was -7.11 lnKA; in assay [3], -3.01 lnKA; in assay [6], -8.63 lnKA; in assay [4], -1.14 lnKA; in assay [5], -0.323 lnKA.

B9: TCGC (dsDNA)
DNA 1: B1 DNA 1 with C28G, T29C
DNA 2: B1 DNA 2 with A62G, G63C
RNA: B1 RNA
With B9, the binding signal in assay [1] was -7.42 lnKA; in assay [2] it was -7.83 lnKA; in assay [3], -7.58 lnKA; in assay [4], -5.36 lnKA; in assay [5], -2.95 lnKA.

B10: TCTT (dsDNA)
DNA 1: B1 DNA 1 with C28T
DNA 2: B1 DNA 2 with G63A
RNA: B1 RNA
As to B10, the binding signal is -6.94 lnKA in assay [1]; -6.26 lnKA in assay [2]; -7.22 lnKA in assay [3]; -5.44 lnKA in assay [4]; -2.4 lnKA in assay [5].

B11: TGAA (dsDNA)
DNA 1: B1 DNA 1 with C27G, C28A, T29A
DNA 2: B1 DNA 2 with A62T, G63T, G64C
RNA: B1 RNA
Regarding B11, the binding signal in assay [1] is -8.9 lnKA; in assay [3] it was -8.33 lnKA; in assay [4], -5.68 lnKA; in assay [5], -3.27 lnKA.

B12: TCGT (dsDNA)
DNA 1: B1 DNA 1 with C28G
DNA 2: B1 DNA 2 with G63C
RNA: B1 RNA
On to B12, for which the binding signal was -8.83 lnKA in assay [1]; -8.58 lnKA in assay [2]; -8.35 lnKA in assay [3]; -5.85 lnKA in assay [4]; -3.4 lnKA in assay [5].

B13: TGGT (dsDNA)
DNA 1: B1 DNA 1 with C27G, C28G
DNA 2: B1 DNA 2 with G63C, G64C
RNA: B1 RNA
For the molecule B13, the binding signal in assay [1] is -8.76 lnKA; in assay [3], -8.26 lnKA; in assay [4], -5.72 lnKA; in assay [5], -3.36 lnKA.

B14: TTGT (dsDNA)
DNA 1: B1 DNA 1 with C27T, C28G
DNA 2: B1 DNA 2 with G63C, G64A
RNA: B1 RNA
Turning to B14, the binding signal in assay [1] is -7.79 lnKA; in assay [2], -7.77 lnKA; in assay [3] it was -7.47 lnKA; in assay [4] it was -4.47 lnKA; in assay [5], -1.69 lnKA.

B15: TGTG (dsDNA)
DNA 1: B1 DNA 1 with C27G, C28T, T29G
DNA 2: B1 DNA 2 with A62C, G63A, G64C
RNA: B1 RNA
In the case of B15, the binding signal was -7.7 lnKA in assay [1]; -8.19 lnKA in assay [2]; -7.46 lnKA in assay [3]; -8.2 lnKA in assay [6]; -2.08 lnKA in assay [4]; -0.568 lnKA in assay [5].
